# Reference: PubChem BioAssay (NCATS)
# Inconclusive results are not listed. Calls of active or inactive are those of the source. Calls come from the whole dose curve; as a rule, active = well fitted curve in the direction sought with a large enough effect; inconclusive = small, poorly fitted or top-dose-only effect, or another doubt; inactive = no such curve, though single readings can be large; an effect the other way counts as inactive or inconclusive.
# How the values were obtained:
# Tov112D = assay: Primary qHTS to identify gynecologic anti-cancer compounds using libraries of approved drugs and bioactive compounds (AID 1345084); conditions: Gynecologic cancer cell panel viability, ATPlite luminescence, 48 h; series mostly up to 57.5 µM; note: nearly all actives have a fitted effect of over 55% in size
# In short: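 In this quantitative HTS, cell killing is estimated from loss of ATP-dependent luciferase light. Cells see five compound concentrations over a 48 h exposure.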
# [1] = Drug repurposing screens with cells derived from glioblastoma tumor samples (AID 1345199); conditions: GBM patient neurospheres viability, ATP luminescence, 48 h; note: nearly all actives have a fitted effect of over 40% in size; note: potency is the fitted concentration of half-maximal effect
# In short: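 Primary testing used CD133+ neurospheres from four GBM patients, seven concentrations, 48 h exposure and ATP-based viability; confirmation added three slower-growing patient lines.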
# [2] = qHTS assay to identify inhibitors of the type 1 interferon - major histocompatibility complex class I in skeletal muscle: Counter screen cell viability and HiBit confirmation (AID 1347412); conditions: iHSKM muscle cells + IFN-b, HiBiT or CellTiter-Glo, 24 h; note: nearly all actives have a fitted effect of over 60% in size; note: potency is the fitted concentration of half-maximal effect
# In short: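 CRISPR HLA-B*08:01-HiBit immortalized human myoblasts (C25cl48) stimulated with 4 ng/ml IFN-beta and compounds (12-point 1:3, top 46 uM final) for 24 h at 37 C. Duplicate plates read by HiBit lytic luminescence or CellTiter Glo ATP.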
# [3] = at 45.9 µM (top of the series), tumour line D
# [4] = at 45.9 µM (top of the series), tumour line B
# [5] = at 46 µM (top of the series), tumour line A
# [6] = at 46.1 µM (top of the series), tumour line C
# % is set by controls: 0 for no effect and ±100 for the full control effect.
smiles,measurement,setting,value
COc1cc(N2CCOCC2)ccc1NC(=O)c1csc(-c2cccnc2)n1,Potency,Tov112D,inactive
C/C=C(/CC[C@@H](C)[C@H]1CC[C@H]2C3=CC[C@H]4[C@H](C)[C@@H](O)CC[C@]4(C)[C@H]3CC[C@]12C)C(C)C,"activity, negative = cell killing",[1]; [3],-7.38% (inactive)
CCOC(=O)COc1ccc2c(=O)cc(-c3ccccc3)oc2c1,"activity, negative = cell killing",[1]; [3],-18.4% (inactive)
CCCCCCCC(=O)CC[C@@H]1[C@@H](C/C=C\CCCC(=O)OC(C)C)[C@@H](O)C[C@H]1O,Potency,[1]; tumour line A,11.2 µM (active)
same,Potency,[1]; tumour line D,15.8 µM (active)
CCCCCCCCCCCCCCCC(=O)O[C@@H]1CC(C)=C(/C=C/C(C)=C/C=C/C(C)=C/C=C/C=C(C)/C=C/C=C(C)/C=C/C2=C(C)C[C@@H](OC(=O)CCCCCCCCCCCCCCC)CC2(C)C)C(C)(C)C1,Potency,[1]; tumour line A,11.2 µM (active)
Cc1cc(-n2c(=O)[nH]c(=O)n(C)c2=O)ccc1Oc1ccc(S(=O)(=O)C(F)(F)F)cc1,Potency,[1]; tumour line C,20.6 µM (active)
CN1CCN(C2CCN(C(=O)Nc3cc(Oc4ccc(NC(=O)C5(C(=O)Nc6ccc(F)cc6)CC5)c(F)c4)ccn3)CC2)CC1,Potency,[2]; HiBiT,4.97 µM (active)
same,Potency,[2]; Viability,14 µM (active)
C[C@H](Nc1ncnc2nc[nH]c12)c1cc2cccc(Cl)c2c(=O)n1-c1ccccc1,"activity change, negative = inhibition","[2]; Viability, at 45.9 µM (top of the series)",-19.3% (inactive)
O=S(=O)(O)Oc1ccc(C(c2ccc(OS(=O)(=O)O)cc2)c2ccccn2)cc1,"activity, negative = cell killing",[1]; [4],0.447% (inactive)
same,"activity, negative = cell killing",[1]; [3],-9.15% (inactive)
same,"activity, negative = cell killing",[1]; [5],21.1% (inactive)
same,"activity, negative = cell killing",[1]; [6],10.6% (inactive)
CCCCCCCCCCCCCCCC(=O)OCCC1CCN(CCCN2c3ccccc3Sc3ccc(S(=O)(=O)N(C)C)cc32)CC1,"activity, negative = cell killing",[1]; [4],-1.24% (inactive)
same,"activity, negative = cell killing",[1]; [3],-12.7% (inactive)
same,"activity, negative = cell killing",[1]; [5],-28.1% (inactive)
same,"activity, negative = cell killing",[1]; [6],11% (inactive)
